Experimental data taken from PubChem BioAssay AID1903 (Southern Research Specialized Biocontainment Screening …, 2009).
In all, about 310,000 compounds went through this assay and about 1,200 (0.39%) were called active. How the calls were made is not given here. The list is a sample of the results. Entries with a potency or affinity are not part of this list.

Target: Large T antigen (Simian virus 40) (UniProt P03070)
Test: TAg ATPase/helicase activity blockers – biochemical (AID 1903)
Settings: SV40 large T antigen ATPase/helicase inhibition assay; at 20 µM; hits give high values

Sequence of Large T antigen (Simian virus 40) (P03070 whole entry, looked up): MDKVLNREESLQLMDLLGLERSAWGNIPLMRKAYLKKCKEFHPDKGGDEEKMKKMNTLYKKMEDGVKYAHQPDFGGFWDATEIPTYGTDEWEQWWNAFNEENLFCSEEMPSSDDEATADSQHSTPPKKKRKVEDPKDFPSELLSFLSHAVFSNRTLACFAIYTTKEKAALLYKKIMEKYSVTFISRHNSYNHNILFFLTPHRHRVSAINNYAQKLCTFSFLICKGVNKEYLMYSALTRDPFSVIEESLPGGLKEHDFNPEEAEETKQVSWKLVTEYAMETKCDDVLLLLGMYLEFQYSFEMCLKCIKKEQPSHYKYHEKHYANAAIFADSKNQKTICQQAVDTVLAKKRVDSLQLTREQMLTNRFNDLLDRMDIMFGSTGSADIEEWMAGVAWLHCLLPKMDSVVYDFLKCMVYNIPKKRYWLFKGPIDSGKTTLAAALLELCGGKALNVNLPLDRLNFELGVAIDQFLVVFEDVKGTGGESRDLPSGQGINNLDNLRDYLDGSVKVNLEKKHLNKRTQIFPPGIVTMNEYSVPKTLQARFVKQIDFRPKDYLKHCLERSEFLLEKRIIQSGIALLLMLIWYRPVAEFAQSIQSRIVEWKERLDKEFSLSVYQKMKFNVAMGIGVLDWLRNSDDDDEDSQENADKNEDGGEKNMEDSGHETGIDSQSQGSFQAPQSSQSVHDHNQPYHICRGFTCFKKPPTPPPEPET

inhibition, inactive:
O=C(CCN1CCN(c2ccc(Cl)cc2)CC1)Nc1nccs1 17.1%
COC(=O)c1ccc(CN2CCC(n3nccc3NC(=O)C3CCCC3)CC2)cc1 20%
O=C(COC(=O)C1(c2ccccc2)CC1)NNC(=O)c1ccccc1 11.2%
COc1cc(C=O)ccc1OCCOCCOc1cc(C)ccc1Cl 10.5%
O=C(c1ccc(-c2ccc([N+](=O)[O-])cc2)o1)N1CCCCC1 9.33%
CCOC(=O)CN1C(=O)S/C(=C\c2ccc(-c3ccc(C(=O)O)c(Cl)c3)o2)C1=O 17%
Cc1ccc(N2NC(=O)/C(=C/c3ccc(-c4ccc(Cl)c(C(=O)O)c4)o3)C2=O)cc1 14.8%
Cc1ccc(N2NC(=O)/C(=C/c3ccc(-c4ccc(Cl)c(C(=O)O)c4)o3)C2=O)cc1C 33.6%
O=C(O)c1cc(-c2ccc(/C=C3/SC(=S)N(Cc4ccccc4)C3=O)o2)ccc1Cl 24.7%
O=C(O)c1cc(-c2ccc(/C=C3\NC(=O)N(c4ccc(Cl)cc4)C3=O)o2)ccc1Cl 31.3%
C#CCN1C(=O)S/C(=C\c2ccc(-c3ccc(Cl)c(C(=O)O)c3)o2)C1=O 11.9%
O=C(CCN1C(=O)C2CC=C(Cl)CC2C1=O)Nc1ccccc1O (configuration not stated) 3.99%
C/C(=N\Nc1ccc(C(=O)O)cc1)c1ccc(S(=O)(=O)NCc2ccco2)cc1 11%
CCc1cccc(C)c1NC(=O)c1ccc2c(c1)CCN2S(C)(=O)=O 1.63%
Nc1ccc2c(c1)Cc1cc([N+](=O)[O-])ccc1-2 7.98%
Nc1ccc2c(c1)C(=O)c1ccccc1C2=O 7.9%
CC(=O)N1CCN(C(=O)CSc2nc3c(cnn3-c3ccccc3)c(=O)[nH]2)CC1 2.65%
Cc1cccc2cc(CN(CCCN3CCOCC3)Cc3nnnn3C(C)(C)C)c(=O)[nH]c12 10%
O=C(Nc1ccccc1Cl)N1CCSc2ccccc21 5.32%
COc1cccc(-n2c(SCC(N)=O)nc3ccccc3c2=O)c1 4.09%
CCCCCn1c(=O)c2ccccc2n2c(CCl)nnc12 15.8%
Cc1nnc2n(-c3ccccc3)c(=O)c3ccccc3n12 -1.7%
COCCCn1c(=O)c2ccccc2n(Cc2ccccc2)c1=O 7.67%
CCCCn1c(=O)c2ccccc2c2ccccc2c1=O 3.41%
CCCn1c(=O)c2ccccc2n2c(SCC(N)=O)nnc12 9.05%
COCCCn1c(=O)c2ccccc2c2ccccc2c1=O -0.58%
CCCn1c(=O)c2ccccc2n2c(SCC(=O)c3ccccc3)nnc12 16.8%
